Assay results reported in article PMC4336329 (PLoS ONE, 2015).
Hit rate of the full screen: of about 310,000 compounds, about 14,000 (4.5%) showed an effect of 50% or more. The effect is printed as a negative number. Many of the other results were omitted from the sample, so strong results are more common in it than they were.

biological target: human ether-à-go-go-related gene (hERG) potassium channel (human, UniProt Q12809); assay: primary screen, population patch clamp on CHO cells stably expressing hERG; higher = less effect of the substance
Sequence (Q12809 whole entry, looked up): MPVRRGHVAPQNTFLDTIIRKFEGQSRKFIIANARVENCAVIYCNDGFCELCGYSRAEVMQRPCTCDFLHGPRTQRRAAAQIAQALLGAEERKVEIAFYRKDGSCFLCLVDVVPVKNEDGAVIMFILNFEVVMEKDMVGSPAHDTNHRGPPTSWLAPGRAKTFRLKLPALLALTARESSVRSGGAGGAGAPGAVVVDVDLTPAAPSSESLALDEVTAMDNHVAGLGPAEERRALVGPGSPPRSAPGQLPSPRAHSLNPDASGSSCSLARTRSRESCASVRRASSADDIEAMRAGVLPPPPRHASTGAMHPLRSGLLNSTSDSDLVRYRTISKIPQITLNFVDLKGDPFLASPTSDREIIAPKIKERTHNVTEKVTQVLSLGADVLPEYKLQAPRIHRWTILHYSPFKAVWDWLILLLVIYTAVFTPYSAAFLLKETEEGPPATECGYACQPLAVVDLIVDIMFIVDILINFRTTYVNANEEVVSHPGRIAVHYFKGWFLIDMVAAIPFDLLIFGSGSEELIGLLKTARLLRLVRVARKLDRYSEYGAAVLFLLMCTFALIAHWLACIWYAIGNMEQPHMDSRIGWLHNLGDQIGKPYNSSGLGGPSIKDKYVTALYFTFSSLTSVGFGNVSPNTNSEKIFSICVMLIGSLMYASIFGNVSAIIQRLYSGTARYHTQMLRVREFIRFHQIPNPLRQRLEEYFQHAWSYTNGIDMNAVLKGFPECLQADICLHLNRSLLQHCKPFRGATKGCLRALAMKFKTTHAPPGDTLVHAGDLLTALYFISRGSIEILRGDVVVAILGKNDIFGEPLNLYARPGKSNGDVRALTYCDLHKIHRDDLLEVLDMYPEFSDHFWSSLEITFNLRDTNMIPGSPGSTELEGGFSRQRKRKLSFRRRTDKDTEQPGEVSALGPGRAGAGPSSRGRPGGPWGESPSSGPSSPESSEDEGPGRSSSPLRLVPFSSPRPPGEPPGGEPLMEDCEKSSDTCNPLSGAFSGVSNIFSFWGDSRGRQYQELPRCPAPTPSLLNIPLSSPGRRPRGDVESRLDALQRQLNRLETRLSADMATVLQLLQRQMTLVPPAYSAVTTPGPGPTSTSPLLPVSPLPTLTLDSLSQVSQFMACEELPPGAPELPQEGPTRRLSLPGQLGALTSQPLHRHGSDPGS
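Note: peak tail current of the secondary pulse compared with the same well before compound.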

Row | Compound | hERG current change (%, negative = inhibition) at 10uM [%]
1 | CCOc1ccc2[nH]c3c(NCCN(C)C)ncnc3c2c1 | -19
2 | O=C(CC1C(=O)NCCN1CC1CCCCC1)NCc1cc(F)ccc1F (centres unmarked) | 1.77
3 | Cn1nnnc1SCC(=O)N1CCN(c2cccc(Cl)c2)CC1 | -26.8
4 | COc1ccc(C(=O)N/N=C\c2ccoc2)cc1 | 20.8
5 | COc1ccc(-c2cn[nH]c2-c2ccc(OCC(=O)NN)cc2O)cc1 | 17.4
6 | OCC1(Cc2ccccc2)CCCN(Cc2ccc(-c3ccco3)cc2)C1 (centres unmarked) | -5.88
7 | CCCCN(CC)CCNC(=O)C1CCN(S(=O)(=O)c2cccc3nsnc23)CC1 | -11
8 | O=C(NCCCN1CCCC1=O)C(=O)NCC1OCCCN1S(=O)(=O)c1cc(F)ccc1F (centres unmarked) | 23.8
9 | COCc1[nH]nc2c1C(c1cccc(OC)c1)C(C#N)=C(N)O2 (centres unmarked) | -7.26
10 | CCc1ccccc1NC(=O)c1cc([N+](=O)[O-])ccc1N1CCOCC1 | -16.5
11 | O=S(=O)(c1ccc(F)cc1)N1CCN(CCc2ccccc2)CC1 | -8.48
12 | Cc1nn(CCC#N)c2c1P(=S)(N1CCCC1)OC(c1ccc(F)cc1)=N2 (centres unmarked) | -7.21
13 | Cc1cc2cc(OCc3ccccc3)ccc2n1C | 18
14 | CCCc1cc(=O)[nH]c(SCC(=O)Nc2nonc2N)n1 | -5.4
15 | CN(C)S(=O)(=O)c1ccc(C(=O)N2CCN=C2SCc2ccccc2)cc1 | 20.9
16 | COCCNc1oc(-c2ccc(C)cc2)nc1C#N | 8.26
17 | Cc1c(NC(=O)CSc2nnnn2-c2ccc(F)cc2)c(=O)n(-c2ccccc2)n1C | -2.74
18 | Cc1cccc(-c2nc(CSCC(=O)NCCCN3CCOCC3)c(C)o2)c1 | -11.3
19 | CN(C)c1cccc(N=C2C=C(N3CCOCC3)CC(C)(C)C2)c1 | -60.5
20 | Cc1ccc(NC(=O)CSc2nc(N)c3c4c(sc3n2)CSC(C)(C)C4)cc1 | 14.2
21 | CN(C)CC/C=C1/c2ccccc2Sc2c(O)cc(Cl)cc21 | -47.5
22 | COc1ccc(NC(=O)c2cccc3c2C(=O)N(CC2CCCO2)C3)cc1OC (centres unmarked) | -17.9
23 | O=C(c1ccco1)N1CCN(C(=S)Nc2cccc([N+](=O)[O-])c2)CC1 | -63.3

Row | Compound | hERG current change (%, negative = inhibition) at 10uM [%]
24 | O=C(c1ccccc1)c1coc2ccc(O)c(Cl)c12 | -10.9
25 | Cc1ccc(N2CCC(N3CCN(C)C(CCO)C3)CC2)cc1 (centres unmarked) | 12.8
26 | COc1ccc(OC)c(S(=O)(=O)Nc2c(F)cccc2F)c1 | 16
27 | O=C1NC(=O)C2(Cc3cc([N+](=O)[O-])ccc3N3CCN(C(=O)c4ccccc4)CC32)C(=O)N1 (centres unmarked) | 23
28 | CN1CCN(c2ccc(-c3ccnn3C(=O)Nc3ccccc3)cc2)CC1 | -11.5
29 | CN(CCCC1CCCC1)C(=O)CCc1nnc(-c2ccccc2)o1 | -22.7
30 | CC(C)N1CCN(C(=O)c2ccc(OC3CCN(CCc4ccccc4)CC3)cc2)CC1 | -0.0142
31 | O=C(Nc1ccccc1)/C(=C/c1cccc(Br)c1)NC(=O)c1ccco1 | 5.35
32 | COC(=O)C(C)Oc1ccc2c3c(c(=O)oc2c1)CCCCC3 (centres unmarked) | -59.2
33 | CCn1c(/C=C/c2c[nH]c3ccccc23)nc2ccccc2c1=O | 20.5
34 | COc1cccc2c1Oc1ncccc1N(C(=O)CCC(=O)NCc1ccc(F)cc1)C2 | -32.6
35 | O=C(CSc1nc(=O)n(CCCN2CCOCC2)c2c1CCCC2)Nc1ccc(F)cc1 | -43.7
36 | Nc1nonc1C(=O)NCCNC(=O)c1cccs1 | -58.7
37 | C#CCOC(=O)c1cc(Cl)c(=O)n(Cc2ccc(Cl)cc2Cl)c1 | -18.8
38 | Cc1ccc(C2CC(c3cccs3)=NN2C(=O)CSC2=NCCS2)cc1 (centres unmarked) | -2.21
39 | CC1(C(=O)OCc2cc(=O)n3cc(Br)ccc3n2)CC1(Cl)Cl (centres unmarked) | -54.3
40 | CCOC(=O)C1CCN(C(=O)c2ccc(OC)cc2OC)CC1 | -25.5
41 | CCCn1c(=N)n(CC(O)COc2ccc(C)cc2)c2ccccc21.Cl (centres unmarked) | -89
42 | C1CCc2c(nc3nnnn3c2N2CCOCC2)C1 | -3.03
43 | COc1ccc(-n2nnnc2CNC(=O)C(=O)c2c[nH]c3ccccc23)cc1 | 6.27
44 | Cn1c(=O)cc(OCCCC(=O)NCCN2CCN(c3ccccc3F)CC2)c2ccccc21 | -7.18
45 | CN(C)/C=C1\NC(=S)N(c2ccccc2)C1=O | 28.4
46 | CN(CCC#N)C(=O)COC(=O)c1ccc(Cl)c(S(N)(=O)=O)c1 | 21.8

Row | Compound | hERG current change (%, negative = inhibition) at 10uM [%]
47 | COc1ccc(CCN(C)C(=O)C2CC(=O)N(Cc3ccc(C)cc3)C2)cc1OC (centres unmarked) | 0.405
48 | O=S(=O)(NC1CCN(Cc2ccccc2)CC1)c1ccc(Cl)cc1 | -41.3
49 | CCCCCn1c(=O)c(C(=O)OCC)c(O)c2ccccc21 | -64
50 | CN1CCC(N2CCN(c3cccc(C(F)(F)F)c3)CC2)CC1 | -12.8
51 | CC(=O)Cn1c(CN2CCN(C(=O)c3ccco3)CC2)nc2c1c(=O)n(C)c(=O)n2C | 16
52 | COc1cc(C(=O)N2CCN(c3ccc([N+](=O)[O-])cc3)CC2)ccc1OCc1c(C)noc1C | -60.2
53 | Cc1ccc2c(c1)C1CN(C)CCC1N2S(=O)(=O)c1ccc(C#N)cc1 (centres unmarked) | -72.8
54 | O=C1NC(c2ccccc2)CCC1(Cl)Cl (centres unmarked) | 6.57
55 | CN(Cc1ccccc1)C(=O)CSc1nc2ccccc2c(=O)n1Cc1ccco1 | -3.56
56 | COc1ccc(-c2cc(C(=O)NCC3CCCO3)c3cc(C)ccc3n2)cc1 (centres unmarked) | -3.03
57 | COc1ccc(/C=C/C(=O)NC(=S)NNC(=O)c2c(-c3ccccc3)noc2C)cc1 | 11.4
58 | NS(=O)(=O)c1ccc(NCc2cc(Cl)ccc2OCc2ccccc2F)cc1 | -2.13
59 | O=C(CCNC(=O)c1ccc([N+](=O)[O-])cc1)Nc1ccc(Cl)c(S(=O)(=O)N2CCOCC2)c1 | -66.2
60 | Cc1ccc(S(=O)(=O)N2CCN(CC(=O)N/N=C\c3ccc(O)c(O)c3)CC2)cc1 | -8.76
61 | Cc1onc(-c2ccccc2Cl)c1C(=O)OCc1nnc(-c2ccccc2)o1 | -16.7
62 | O=C(Nc1c(C(=O)c2ccccc2)oc2ccccc12)c1cc(-c2ccccc2O)n[nH]1 | 9.34
63 | CCCCC(=O)Nc1cccc(NC(=S)NC(=O)C(C)C)c1 | 3.44
64 | CCN1CCN(c2ccc([N+](=O)[O-])cc2C=C2C(=O)NC(=O)NC2=O)CC1 | -66.3
65 | CC(C)CC(=O)Nc1ccc(-c2nc3ccccc3c(=O)[nH]2)cc1 | 26.7
66 | O=C(c1ccccc1)N1CCC(CC2CC(c3cccc(Br)c3)=NO2)(C(=O)NCC2CCCCC2)CC1 (centres unmarked) | -1.49
67 | COc1ccc(S(=O)(=O)NCc2ccc(C(=O)NCc3cccnc3)cc2)cc1 | -1.21
68 | COc1ccc(C(=O)N2CCC(C(=O)Nc3ccc4c(c3)OCO4)CC2)cc1 | -79.9
69 | O=C(COC(=O)C1CCN(S(=O)(=O)c2cccs2)CC1)NCc1ccc(F)cc1 | -49.7

Row | Compound | hERG current change (%, negative = inhibition) at 10uM [%]
70 | O=C(CN1CCN(S(=O)(=O)c2ccc(Cl)cc2)CC1)NC1CCCC1 | -50.2
71 | CC(C)c1ccc(S(=O)(=O)N2CCN(C(=O)CN3C(=O)NC(C)(c4ccccc4)C3=O)CC2)cc1 (centres unmarked) | -31.6
72 | Cl.O=C(c1ccco1)N(CCCN1CCOCC1)c1nc(-c2ccc(F)cc2)cs1 | -29.4
73 | N#CC(CO)(Cc1ccc(OC(F)F)cc1)c1nc2ccccc2[nH]1 (centres unmarked) | -52
74 | O=C(COC(=O)/C=C/c1ccc(Cl)cc1)NC1CCCCCC1 | -1.22
75 | Cc1ccc(S(=O)(=O)N(C)/N=C/C=C/c2ccccc2)cc1 | 0.391
76 | COc1ccc2c(=O)c3c(=O)n(-c4ccc(C)cc4)c(-c4ccccc4)nc3oc2c1 | 6.84
77 | CN1CCN(CC(O)COCc2ccc3c(c2)OCO3)CC1.Cl (centres unmarked) | 6.52
78 | Cc1ccccc1CSc1nnnn1-c1ccc(C(N)=O)cc1 | 14.7
79 | COCCCn1c(C(=O)N2CCOCC2)cc2c(=O)n3ccccc3nc21 | 2.75
80 | CCNC(=O)N(CCOC)CC1CCCN(C2Cc3ccccc3C2)C1 (centres unmarked) | -22.9
81 | Cc1cc(-c2ccccc2)nc(N2CCN(c3ccccn3)CC2)n1 | 1.11
82 | CC(C)Oc1ccc(C(CC(=O)NCCCN(C)C)c2ccc(F)cc2)cc1 (centres unmarked) | -57.1
83 | CCN(CC)CCCN(Cc1cc2cc3c(cc2[nH]c1=O)OCO3)C(=O)Nc1ccccc1OC | -10.6
84 | O=C(c1cc([N+](=O)[O-])cc([N+](=O)[O-])c1)N1CCN(C(=O)c2ccco2)CC1 | -65.3
85 | C[C@H](NC(=O)c1ccco1)C(=O)NC1CCCCCC1 | -0.515
86 | CN1CCN(CC/C=C2/c3ccccc3Sc3ccc(S(=O)(=O)N(C)C)cc32)CC1 | -64.7
87 | COc1ccc(S(=O)(=O)N=C2C=C(C)C(=O)C(C)=C2)cc1 | -8.48
88 | Brc1ccc2c(c1)C(c1cccs1)=NNC(c1cccnc1)=N2 | -14.5
89 | CC(NC(=O)NC1CCCCC1)c1ccccc1 (centres unmarked) | -3.12
